Results reported in PubChem BioAssay (NCATS).
Inconclusive results are not listed. Calls of active or inactive are those of the source. Unless noted, the rule behind the calls is not given here.

Assays:
[1] = qHTS profiling of the MIPE4 collection as inhibitors of Plasmodium falciparum (3D7) proliferation (AID 743344);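 note: scaled between DMSO vehicle wells and 0.29 µM artemisinin as full inhibition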; conditions: P. falciparum 3D7 in erythrocytes, SYBR Green DNA fluorescence, 72 h
Procedure, shortened: (§1)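 Parasite DNA was quantified by SYBR Green I fluorescence (ex 485, em 535 nm) after overnight lysis in saponin/Triton buffer at room temperature. Cultures at 0.3% parasitemia and 2.5% hematocrit were first exposed to compound for 72 h at 37 C; signals were normalised to artemisinin (0.29 uM) and vehicle wells.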

[2] = qHTS profiling of the MIPE4 collection as inhibitors of Plasmodium falciparum (DD2) proliferation (AID 743345); conditions: P. falciparum Dd2 in erythrocytes, SYBR Green DNA, 72 h
Procedure, shortened: as §1

[3] = qHTS profiling of the MIPE4 collection as inhibitors of Plasmodium falciparum (DD2) proliferation (Rep 2) (AID 743346); conditions: P. falciparum Dd2 in erythrocytes, SYBR Green DNA, 72 h
Procedure, shortened: as §1

[4] = qHTS profiling of the MIPE4 collection as inhibitors of Plasmodium falciparum (HB3) proliferation (AID 743347);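 note: plate controls were DMSO vehicle wells for no effect and artemisinin wells for full effect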; conditions: P. falciparum HB3 in erythrocytes, SYBR Green DNA, 72 h
Procedure, shortened: as §1

[5] = High-throughput drug toxicity screening in the BPDCN cell line Gen2.2 (AID 1224824); conditions: Gen2.2 BPDCN cells; at 45.8 µM (top of the series) unless noted;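 note: cells exposed to compounds for 48 h before reading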
Procedure, shortened: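 Seed 500 exponentially growing Gen2.2 cells/well; add compounds by pin tool; incubate 48 h, 37 °C, 5% CO2; add CellTiter-Glo, 15 min RT; read luminescence. % activity vs DMSO (100%) and bortezomib (0%).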

[6] = High-throughput drug toxicity screening in the BPDCN cell line Cal-1 (AID 1224825); conditions: Cal-1 BPDCN cell viability, qHTS; at 45.8 µM (top of the series) unless noted
Procedure, shortened: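 Viability of the BPDCN line Cal-1 is measured as ATP-based luminescence (CellTiter-Glo) following 48 h incubation with compounds. Percent activity uses DMSO-treated wells as 100% and 9.2 uM bortezomib as 0%.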

[7] = qHTS assay for measurement of the activity of small molecule inhibitors on Zika virus induced Caspase-3 activity in human iPSC derived neural progenitor cells (hNPCs) (AID 1224857; active = well fitted curve in the direction sought with a large enough effect; an effect the other way counts as inactive or inconclusive; note: % of control where 0% means no effect; nearly all actives have a fitted effect of over 65% in size)
Procedure, shortened: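 Percent inhibition of virus-induced caspase-3/7 luminescence (Caspase-Glo), scaled between uninfected cells and Zika-infected cells. hNPCs received compound 1 hr before ZIKV at 2 FFU/cell, with 6 hours infection at 37 C.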

[8] = qHTS assay for measurement of the activity of small molecule inhibitors on Zika virus induced Caspase-3 activity in human astrocytoma cells (AID 1224859; active = well fitted curve in the direction sought with a large enough effect; an effect the other way counts as inactive or inconclusive;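 note: plate controls were ZIKV-infected untreated cells for no effect and uninfected cells for full effect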)
Procedure, shortened: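 Luminescent caspase-3/7 read-out (30 min reagent, room temperature) in human SNB-19 cells infected 6 h with ZIKV (2 FFU/cell) after 1 h compound pre-incubation; Data were normalised to uninfected and infected wells.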

[9] = qHTS Screen of the MIPE 4.0 Collection Against Ewings Sarcoma (RDES) (AID 1259252; active = well fitted curve in the direction sought with a large enough effect; an effect the other way counts as inactive or inconclusive; note: nearly all actives have a fitted effect of over 35% in size; note: potency is the fitted concentration of half-maximal effect)
Procedure, shortened: (§2)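 Measured: ATP luminescence (CellTiter-Glo) 10 min after reagent addition, following 48 h drug treatment. Relative luciferase units converted to percent activity, with no-cell wells as full and DMSO wells as zero inhibition.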

[10] = qHTS Screen of the MIPE 4.0 Collection Against Ewings Sarcoma (TC32) (AID 1259256; active = well fitted curve in the direction sought with a large enough effect; an effect the other way counts as inactive or inconclusive; note: potency is the fitted concentration of half-maximal effect; nearly all actives have a fitted effect of over 45% in size)
Procedure, shortened: as §2

[11] = qHTS profiling for inhibitors of Plasmodium falciparum (HB3) proliferation (AID 743324; active = well fitted curve in the direction sought with a large enough effect; an effect the other way counts as inactive or inconclusive;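 note: 100% = DMSO vehicle wells and 0% = artemisinin-treated control wells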); conditions: Plasmodium falciparum HB3 blood-stage proliferation; at 28.7 µM (top of the series) unless noted
Procedure, shortened: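 SYBR Green fluorescence (485 ex/535 em) of lysed cultures, incubated overnight at room temperature in the dark, quantifies parasite DNA. Infected erythrocytes at 0.3% parasitemia and 2.5% hematocrit were exposed 72 h; values normalized to DMSO and 0.29 uM artemisinin controls.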

[12] = qHTS assay to identify small molecule inhibitors of chordoma cells - UCH-2 (AID 1259356; active = well fitted curve in the direction sought with a large enough effect; an effect the other way counts as inactive or inconclusive; note: % is set by controls: 0 for no effect and ±100 for the full control effect)
[13] = qHTS Screen of the MIPE 4.0 Collection Against Ewings Sarcoma (EW8) (AID 1259255; active = well fitted curve in the direction sought with a large enough effect; an effect the other way counts as inactive or inconclusive;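 note: 100% = DMSO-treated cells and 0% = medium-only wells without cells; nearly all actives have a fitted effect of over 35% in size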)
Procedure, shortened: as §2

[14] = at 28.5 µM unless noted

Question: With `Cc1cc(-c2ncc(CC(=O)Nc3ccc(-c4cnccn4)cn3)cc2C)ccn1` as the compound, how does the parasite growth, % of DMSO control [1, 14] read?
Answer: 36.5%

Question: What about the parasite growth remaining, % of DMSO control (lower = more inhibition) [2, 14] of the same compound?
Answer: 87.9%

Question: And the parasite growth, % of control (lower = inhibition) [3, 14]?
Answer: 71.8%

Question: And the growth, % of control [4, 14]?
Answer: 52.1%

Question: And the cell viability, % of control (lower = more cytotoxic) [5]?
Answer: 267%

Question: What about the viability (% of control) [6] of the same compound?
Answer: 97%

Question: And the Potency [7]?
Answer: inactive

Question: And the Potency [8]?
Answer: inactive

Question: And the Potency [9]?
Answer: 16.6 µM (active)

Question: And the Potency [10]?
Answer: 23.5 µM (active)

Question: What does the source list for `Cc1cc(C(C)Nc2ccccc2)c2nc(N3CCOCC3)cc(=O)n2c1` (stereo unspecified)?
Answer: parasite growth, % of DMSO control [1, 14]: 11.8%; parasite growth remaining, % of DMSO control (lower = more inhibition) [2, 14]: 71.3%; growth, % of control [4, 14]: 15.4%; cell viability, % of control (lower = more cytotoxic) [5]: 47.8%; viability (% of control) [6]: 62.3%; Potency [7]: inactive; Potency [8]: inactive; Potency [9]: 23.5 µM (active); Potency [10]: 23.5 µM (active)

Question: With `Clc1ccc(COC(Cn2ccnc2)c2ccc(Cl)cc2Cl)c(Cl)c1` (stereo unspecified) as the compound, how does the remaining proliferation (% of control), lower = more inhibition [11] read?
Answer: -0.548%

Question: What about the parasite growth, % of DMSO control ([1]; at 9.64 µM (top of the series)) of the same compound?
Answer: 4.92%

Question: What about the parasite growth, % of DMSO control ([1]; at 28.5 µM) of the same compound?
Answer: 5.47%

Question: And the parasite growth remaining, % of DMSO control (lower = more inhibition) ([2]; at 9.64 µM (top of the series))?
Answer: 11.2%

Question: What about the parasite growth remaining, % of DMSO control (lower = more inhibition) ([2]; at 28.5 µM) of the same compound?
Answer: 6.56%

Question: What about the parasite growth, % of control (lower = inhibition) ([3]; at 9.64 µM (top of the series)) of the same compound?
Answer: 19.2%

Question: What about the parasite growth, % of control (lower = inhibition) ([3]; at 28.5 µM) of the same compound?
Answer: 12.3%

Question: What about the growth, % of control ([4]; at 9.64 µM (top of the series)) of the same compound?
Answer: 8.03%

Question: And the growth, % of control ([4]; at 28.5 µM)?
Answer: 5.5%

Question: What about the cell viability, % of control (lower = more cytotoxic) [5] of the same compound?
Answer: 90.5%

Question: And the viability (% of control) [6]?
Answer: 72.7%

Question: And the Potency [7]?
Answer: inactive

Question: What about the Potency [8] of the same compound?
Answer: inactive

Question: And the Potency [9]?
Answer: 26.4 µM (active)

Question: And the Potency [10]?
Answer: 18.7 µM (active)

Question: What about the outcome [12] of the same compound?
Answer: inactive

Question: Which parasite growth, % of DMSO control [1, 14] does the source give for `Cc1cccc(-c2[nH]c(C(C)(C)C)nc2-c2ccc3c(c2)OCO3)n1` here?
Answer: 9.08%

Question: And the parasite growth remaining, % of DMSO control (lower = more inhibition) [2, 14]?
Answer: 19.7%

Question: What about the parasite growth, % of control (lower = inhibition) [3, 14] of the same compound?
Answer: 10.1%

Question: What about the growth, % of control [4, 14] of the same compound?
Answer: 8.33%

Question: What about the cell viability, % of control (lower = more cytotoxic) [5] of the same compound?
Answer: 235%

Question: What about the viability (% of control) [6] of the same compound?
Answer: 17.9%

Question: What about the Potency [7] of the same compound?
Answer: inactive

Question: What about the Potency [8] of the same compound?
Answer: inactive

Question: And the Potency [9]?
Answer: 8.33 µM (active)

Question: What about the Potency [10] of the same compound?
Answer: 10.5 µM (active)

Question: With `Cc1ccc(S(=O)(=O)OCC(=O)Nc2ccc(C(=O)O)c(O)c2)cc1` as the compound, how does the parasite growth, % of DMSO control [1, 14] read?
Answer: 61.2%

Question: What about the parasite growth remaining, % of DMSO control (lower = more inhibition) [2, 14] of the same compound?
Answer: 85.7%

Question: What about the growth, % of control [4, 14] of the same compound?
Answer: 75.5%

Question: What about the cell viability, % of control (lower = more cytotoxic) [5] of the same compound?
Answer: 96.8%

Question: And the viability (% of control) [6]?
Answer: 25.4%

Question: What about the Potency [7] of the same compound?
Answer: inactive

Question: What about the Potency [8] of the same compound?
Answer: inactive

Question: And the Potency [9]?
Answer: 11.8 µM (active)

Question: And the Potency [10]?
Answer: 11.8 µM (active)

Question: With `CC1CNc2c(cccc2S(=O)(=O)N[C@@H](CCCN=C(N)N)C(=O)N2CC[C@@H](C)C[C@@H]2C(=O)O)C1` (stereo partly specified) as the compound, how does the parasite growth, % of DMSO control [1, 14] read?
Answer: 82.3%

Question: What about the parasite growth remaining, % of DMSO control (lower = more inhibition) [2, 14] of the same compound?
Answer: 91.3%

Question: What about the cell viability, % of control (lower = more cytotoxic) [5] of the same compound?
Answer: 225%

Question: And the viability (% of control) [6]?
Answer: 6.64%

Question: And the Potency [7]?
Answer: inactive

Question: And the Potency [8]?
Answer: inactive

Question: And the Potency [9]?
Answer: 9.35 µM (active)

Question: And the Potency [10]?
Answer: 14.8 µM (active)

Question: Which parasite growth, % of DMSO control [1, 14] does the source give for `Nc1ncnc2c1c(-c1cccc(OCc3ccccc3)c1)cn2C1CC(CN2CCC2)C1` (stereo unspecified) here?
Answer: 31.5%

Question: And the parasite growth remaining, % of DMSO control (lower = more inhibition) [2, 14]?
Answer: 30.5%

Question: And the parasite growth, % of control (lower = inhibition) [3, 14]?
Answer: 21.6%

Question: What about the cell viability, % of control (lower = more cytotoxic) [5] of the same compound?
Answer: 26.4%

Question: And the viability (% of control) [6]?
Answer: 44.4%

Question: What about the Potency [7] of the same compound?
Answer: inactive

Question: What about the Potency [8] of the same compound?
Answer: inactive

Question: What about the Potency [9] of the same compound?
Answer: 20.9 µM (active)

Question: And the Potency [10]?
Answer: 4.69 µM (active)

Question: Which parasite growth, % of DMSO control [1, 14] does the source give for `NC1(C(=O)N[C@@H](CCO)c2ccc(Cl)cc2)CCN(c2ncnc3[nH]ccc23)CC1` here?
Answer: 32.2%

Question: What about the parasite growth remaining, % of DMSO control (lower = more inhibition) [2, 14] of the same compound?
Answer: 85.9%

Question: What about the parasite growth, % of control (lower = inhibition) [3, 14] of the same compound?
Answer: 24.5%

Question: What about the growth, % of control [4, 14] of the same compound?
Answer: 97.9%

Question: What about the cell viability, % of control (lower = more cytotoxic) [5] of the same compound?
Answer: 6.91%

Question: And the viability (% of control) [6]?
Answer: 27.4%

Question: And the Potency [7]?
Answer: inactive

Question: And the Potency [8]?
Answer: inactive

Question: And the Potency [9]?
Answer: 3.72 µM (active)

Question: And the Potency [10]?
Answer: 16.6 µM (active)

Question: For `OC[C@H]1O[C@@H](O[C@H]2[C@@H](O)[C@@](O)(CO)O[C@@H]2CO)[C@H](O)[C@@H](O)[C@@H]1O`, which parasite growth, % of DMSO control [1, 14] is on record?
Answer: 87.6%

Question: And the parasite growth remaining, % of DMSO control (lower = more inhibition) [2, 14]?
Answer: 72.5%

Question: And the parasite growth, % of control (lower = inhibition) [3, 14]?
Answer: 79.8%

Question: And the growth, % of control [4, 14]?
Answer: 88%

Question: And the cell viability, % of control (lower = more cytotoxic) [5]?
Answer: 137%

Question: And the viability (% of control) [6]?
Answer: 96.1%

Question: And the Potency [7]?
Answer: inactive

Question: And the Potency [8]?
Answer: inactive

Question: And the Potency [9]?
Answer: inactive

Question: And the Potency [13]?
Answer: inactive
